Data: the supplement of paper PMC8291772
± gives the standard error. The full ranking holds about 1,300 sequences; the median of “fluorescence a.u.” is about 38, and the highest 2% start at about 280. The sample as a whole holds a higher share of the highest values than the screen did.

molecular target: terminal deoxynucleotidyl transferase (calf thymus) (UniProt P06526); test: TdT poly-dT extension signal (Cy3 hybridisation fluorescence, uncapped minus capped) (fluorescence a.u.); higher = more efficient initiation of TdT extension; conditions: initiator chemistry: L-DNA (mirror-image), free 5'-OH (3'-tethered via HEG linker)
Method: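 All mono- to pentamer D-DNA or L-DNA initiators were made by forward (3'->5') photolithographic in situ synthesis on glass on a hexaethylene glycol linker, leaving a free 5'-OH. Each was made in uncapped and DMTr-dT-capped versions, about 11 replicates each. Arrays were extended with calf thymus TdT (0.2 U/uL), 100 uM dTTP and 0.25 mM CoCl2 for 120 min at 37 C, hybridised with an rA18-Cy3 probe and scanned at 532 nm. The value is the mean uncapped minus the mean capped signal. IDs read 5'->3'. L-DNA is mirror-image; D-DNA 5'-OH initiators were below LOD (no extension).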

Sequence of terminal deoxynucleotidyl transferase (calf thymus) (P06526 whole entry): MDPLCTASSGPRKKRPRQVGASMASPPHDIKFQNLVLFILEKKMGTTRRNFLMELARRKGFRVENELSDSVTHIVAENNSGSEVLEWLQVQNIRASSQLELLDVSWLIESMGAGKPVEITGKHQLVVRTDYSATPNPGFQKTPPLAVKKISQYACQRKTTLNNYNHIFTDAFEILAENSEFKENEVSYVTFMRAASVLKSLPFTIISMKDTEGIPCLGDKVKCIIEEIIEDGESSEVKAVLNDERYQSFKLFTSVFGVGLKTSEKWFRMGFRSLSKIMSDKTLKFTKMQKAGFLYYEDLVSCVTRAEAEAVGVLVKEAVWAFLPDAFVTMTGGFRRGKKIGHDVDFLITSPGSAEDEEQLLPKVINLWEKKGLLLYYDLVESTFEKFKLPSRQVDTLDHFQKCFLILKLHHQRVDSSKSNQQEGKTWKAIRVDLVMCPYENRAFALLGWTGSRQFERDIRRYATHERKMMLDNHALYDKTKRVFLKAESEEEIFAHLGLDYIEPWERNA

Sequence | TdT poly-dT extension signal
CGCGA | 66.2 ± 6
TTTAG | 345 ± 24
TCGAT | 152 ± 12
TAGGA | 123 ± 9.3
GTAGG | 181 ± 10
GTAGT | 130 ± 11
TTAGC | 308 ± 15
CTAAG | 215 ± 13
CTTCG | 133 ± 16
TTCA | 275 ± 22
TTAAA | 563 ± 39
ATGAT | 150 ± 9.9
CTCGT | 115 ± 9
ATAAA | 276 ± 19
ATCCC | 147 ± 16
GACTG | 85.6 ± 6.6
GACCT | 77.6 ± 11
CTAAT | 206 ± 15
GTCTG | 128 ± 7.3
CTATA | 170 ± 13
ATCGT | 189 ± 13
TATC | 171 ± 12
GCTGA | 75.3 ± 5.4
ACTGG | 71.1 ± 8.8

Sequence | TdT poly-dT extension signal
GTACT | 137 ± 10
AGTGT | 44.6 ± 5.9
ACAGT | 65.8 ± 8.1
TTGA | 270 ± 19
ATAGG | 198 ± 12
TTAAT | 491 ± 32
TTCAC | 371 ± 39
AATTG | 77.2 ± 7
GTGAT | 121 ± 12
TCCG | 221 ± 19
GTAGA | 191 ± 19
GTCCG | 147 ± 12
ATCGA | 206 ± 17
GTTAA | 194 ± 15
TTGAT | 314 ± 27
GAGTG | 61 ± 6.3
TTCCA | 299 ± 18
GTAA | 143 ± 13
TAAG | 161 ± 15
TTGGG | 335 ± 18
CTAAC | 201 ± 14
TTAT | 340 ± 30
ATTGG | 180 ± 13
ACCCG | 76.1 ± 6.5

Sequence | TdT poly-dT extension signal
TTTGA | 320 ± 26
CTATG | 161 ± 12
TTACG | 380 ± 28
TTTTA | 302 ± 24
TCTGA | 172 ± 12
CGGTC | 31.7 ± 5.1
GACGC | 93 ± 9.5
ACTTT | 70.7 ± 5.3
ATCTG | 143 ± 16
TTAC | 275 ± 24
CTTT | 127 ± 17
GTCCA | 122 ± 10
TTTC | 280 ± 19
GTTTA | 123 ± 9.7
CCGGA | 78.7 ± 10
ACGTC | 47.1 ± 4.9
ATATG | 192 ± 15
TTAG | 308 ± 27
TATAT | 197 ± 14
TATCA | 160 ± 12
ATATT | 201 ± 13
CTAA | 170 ± 12
CCAC | 93 ± 7.6
GCCGC | 93.5 ± 6.3

Sequence | TdT poly-dT extension signal
TTTGT | 311 ± 21
TATCC | 138 ± 13
ACCA | 87.8 ± 9.2
TTCAA | 388 ± 29
CTCTT | 122 ± 10
TCGAA | 187 ± 8.6
GGTTA | 50.7 ± 4.8
GTCAG | 161 ± 18
AGCAA | 61.2 ± 5.3
ATTGT | 167 ± 9.2
GAACC | 55.9 ± 8.8
GTGAC | 144 ± 9
TTCCT | 286 ± 28
CTTAC | 153 ± 14
CCAAG | 120 ± 9.5
CTCGC | 146 ± 15
TGCC | 126 ± 14
TGCGA | 157 ± 7.9
TTCT | 243 ± 31
GTCAC | 153 ± 10
TTACT | 396 ± 14
CTACC | 127 ± 19
TTAGG | 444 ± 29
TAGCC | 105 ± 7.2

Sequence | TdT poly-dT extension signal
TTCAG | 356 ± 32
TTCTG | 320 ± 24
TTCTT | 311 ± 24
TTCCG | 388 ± 25
TTTCC | 270 ± 21
CTCAG | 173 ± 11
ATGCC | 109 ± 15
GTGAA | 142 ± 17
GTTTT | 125 ± 8.3
TACA | 178 ± 8
CGACA | 68.1 ± 4.9
TTTAC | 344 ± 22
TTTTG | 293 ± 38
GATGC | 82.1 ± 9.4
ATATC | 192 ± 14
ATGCT | 116 ± 7.5
GGCGC | 77.7 ± 6.3
CTGAG | 130 ± 11
ATGGC | 127 ± 8.4
GTAAA | 239 ± 15
TGAGC | 147 ± 8.6
